Growth data for 37 molecules are collected here from PubChem BioAssay (NCI).

About 83,000 compounds went through this panel and 20% of them were active in at least one assay; those are over-represented in the sample as a whole.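 Method: cells in 96-well plates; compound added at one concentration; 48 h incubation; percent growth measured; values under 10 scored active.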 A number with no mark means an inactive call. Activity calls are given as the source filed them.

The subject of the first assay is MOLT-4 leukemia. As to the kind of experiment: NCI-60 one-dose screen, 48 h (100 = growth as untreated, 0 = no growth, -100 = all killed). The following applies: 10 µM unless noted.
Take `Cn1cc(C2=C(c3cn(C4CCN(Cc5ccccn5)CC4)c4ccccc34)C(=O)NC2=O)c2ccccc21`: the growth was 85.7%.
Same read-out and setting: to `O=C1OCCC1Br` (centres undefined) belongs 107%.
On the same count and under the same terms, to `CC(CO)NC1CCCCC1` (centres undefined) belongs 98.9%.
Still for that read-out and setting: to `CC[C@H](C)[C@H](NC(=O)C12CC(NC(C)=O)(C1)C2)C(=O)N(C)[C@H](C[C@@H](OC(C)=O)c1nc(C(=O)N[C@@H](Cc2ccccc2)C[C@H](C)C(=O)OC)cs1)C(C)C` belongs 21.4%.
On to `CC[C@H](C)[C@H](NC(=O)NC(C)(C)C)C(=O)N(C)[C@H](C[C@@H](OC(C)=O)c1nc(C(=O)N[C@@H](Cc2ccccc2)C[C@H](C)C(=O)OC)cs1)C(C)C`, for which the growth is 17.4%.
The same measure, in the same setting: to `ClCCN(CCCl)Cc1ccc(Nc2ccnc3cc(Cl)ccc23)cc1` belongs -33.5% (active).
Still for that read-out and setting: the value for `O=C(N/N=C\c1ccc(N(CCCl)CCCl)cc1)c1cccc([N+](=O)[O-])c1` was 89.7%.
Same read-out and setting: to `O=[N+]([O-])c1c(Br)sc(Br)c1[N+](=O)[O-]` belongs -3.6% (active); to `CC12CC(=O)C3(SC#N)C(CCC4=CC(=O)CCC43C)C1CCC2=O` (centres undefined), 22.2%.
Regarding `CCn1c2ccccc2c2cc(C(=O)c3ccc(C)c4ccccc34)ccc21`, the growth is 7.66% (active).
Same read-out and setting: to `COc1ccc([As]=[As]c2ccc(OC)c(NCS(=O)(=O)O)c2)cc1NCS(=O)(=O)O` (centres undefined) belongs -0.189% (active); to `NC1CC2CCCCC2CC1(O)c1ccccc1` (centres undefined), 85.7%; to `N/C(=N/N=C/c1ccncc1)N[N+](=O)[O-]`, 84.2%.
For the molecule `O=C1CCC2(O)[C@@H]3Cc4ccc(O)c5c4[C@]2(CCN3Cc2ccoc2)C1O5` (some centres undefined), the growth is 101%.
Same read-out and setting: the value for `CCOP(=O)(Nc1ccc2c(c1)/C(=N/NC(N)=S)c1ccccc1-2)OCC` was 92%; that for `O=C(N/N=C\c1ccc(N(CCCl)CCCl)cc1Cl)c1cccnc1` was 87.5%; that for `COC(=O)CCc1c[nH]c2ccc(N(CCCl)CCCl)cc12` was 23.1%.
For `COc1cc(C=Nc2cccc(C(=O)O)c2)ccc1N(CCCl)CCCl`, the growth was 97.9%.
Still for that read-out and setting: to `C/C(CC(C)(C)N1CC1)=N\NC(=O)Nc1cccc2ccccc12` belongs 12.2%.
The same measure, in the same setting: to `CCCCNC(c1ccc(Cl)cc1)C(O)c1ccc(Cl)cc1` (centres undefined) belongs 9.52% (active); to `O=C(O)CNC(=O)C(Cl)(Cl)Cl`, 91.7%.
Same read-out and setting: to `CC1(C)[C@H](O)[C@H](F)C[C@@]2(C)Oc3ccc(C(=O)Nc4ccc5c(c4)NC(=O)C54CCN(CCCCC#N)CC4)cc3C[C@H]12` belongs -19.5% (active); to `COC(=O)[C@@H](C)C[C@H](Cc1ccccc1)NC(=O)c1csc([C@@H](C[C@H](C(C)C)N(C)C(=O)[C@@H](NC(=O)[C@H]2CCCCN2C)C(C)C)OC(C)=O)n1`, 4.52% (active).
Turning to `N#CCCNc1ccccc1`, the growth was 79.3%.
On the same count and under the same terms, the value for `CCCCCC1(CCBr)C(=O)NC(=O)NC1=O` was 104%; that for `CC[C@H](C)[C@H](NC(=O)[C@H]1CCCCN1C)C(=O)N(C)[C@H](CCc1nc(C(=O)N[C@@H](Cc2ccccc2)C[C@H](C)C(=O)OC)cs1)C(C)C` was 15%; that for `COC(=O)[C@@H](C)C[C@H](Cc1ccccc1)NC(=O)c1csc([C@@H](C[C@H](C(C)C)N(C)C(=O)[C@@H](NC(=O)[C@H]2CCCCN2C)C(C(F)(F)F)C(F)(F)F)OC(C)=O)n1` was 5.94% (active).
Same read-out and setting: to `NC(CCl)CCl` belongs 105%; to `[Cl][Hg][n]1c(-c2ccco2)nc2ccccc21`, 88.3%; to `Cc1cc(N(CCCl)CCCl)ccc1C=Nc1ccccc1-c1ccccc1`, 41.9%.
The same measure, in the same setting: to `CCC1CN1CCCCN1CC1CC` (centres undefined) belongs 108%.
As to `COC(=O)[C@@H](C)C[C@H](Cc1ccccc1)NC(=O)c1csc([C@@H](C[C@H](C(C)C)N(C)C(=O)[C@@H](NC(=O)C23CC(NC(C)=O)(C2)C3)C2CC2)OC(C)=O)n1`, the growth is 57.4%.
The same measure, in the same setting: to `O=[N+]([O-])CC(O)C(Cl)(Cl)Cl` (centres undefined) belongs 107%; to `O=[N+]([O-])c1ccc(OP(=O)(CCl)N(CCCl)CCCl)cc1` (centres undefined), 89.7%; to `CCOc1ccc(/C=C/[N+](=O)[O-])cc1`, 118%.
On the same count and under the same terms, to `CN(C)CCCOc1ccc2c(c1)c(C(=O)C(=O)NCCO)cn2Cc1ccccc1` belongs 111%; to `O=C(CC1(O)C(=O)Nc2ccc(Cl)cc21)c1ccc(C(=O)NCC2CCC3(CC2)OOC2(CCCCC2)OO3)cc1` (centres undefined), -39.9% (active).

A further assay deals with SR leukemia. Described as above. The following applies: 10 µM unless noted.
In the case of `Cn1cc(C2=C(c3cn(C4CCN(Cc5ccccn5)CC4)c4ccccc34)C(=O)NC2=O)c2ccccc21`, the growth is 7.89% (active).
As to `O=C1OCCC1Br` (centres undefined), the growth was 92.3%.
The same measure, in the same setting: the value for `CC(CO)NC1CCCCC1` (centres undefined) was 104%; that for `CC[C@H](C)[C@H](NC(=O)C12CC(NC(C)=O)(C1)C2)C(=O)N(C)[C@H](C[C@@H](OC(C)=O)c1nc(C(=O)N[C@@H](Cc2ccccc2)C[C@H](C)C(=O)OC)cs1)C(C)C` was 20.8%.
Still for that read-out and setting: the value for `CC[C@H](C)[C@H](NC(=O)NC(C)(C)C)C(=O)N(C)[C@H](C[C@@H](OC(C)=O)c1nc(C(=O)N[C@@H](Cc2ccccc2)C[C@H](C)C(=O)OC)cs1)C(C)C` was 10.6%.
As for `ClCCN(CCCl)Cc1ccc(Nc2ccnc3cc(Cl)ccc23)cc1`, the growth is -15.9% (active).
Same read-out and setting: the value for `O=C(N/N=C\c1ccc(N(CCCl)CCCl)cc1)c1cccc([N+](=O)[O-])c1` was 103%.
Same read-out and setting: to `O=[N+]([O-])c1c(Br)sc(Br)c1[N+](=O)[O-]` belongs -5.81% (active); to `CC12CC(=O)C3(SC#N)C(CCC4=CC(=O)CCC43C)C1CCC2=O` (centres undefined), 86.1%.
Consider `CCn1c2ccccc2c2cc(C(=O)c3ccc(C)c4ccccc34)ccc21`, for which the growth is 2.83% (active).
As to `COc1ccc([As]=[As]c2ccc(OC)c(NCS(=O)(=O)O)c2)cc1NCS(=O)(=O)O` (centres undefined), the growth was -1.51% (active).
Consider `NC1CC2CCCCC2CC1(O)c1ccccc1` (centres undefined), for which the growth is 90.7%.
For `N/C(=N/N=C/c1ccncc1)N[N+](=O)[O-]`, the growth is 90.9%.
The same measure, in the same setting: the value for `O=C1CCC2(O)[C@@H]3Cc4ccc(O)c5c4[C@]2(CCN3Cc2ccoc2)C1O5` (some centres undefined) was 95.4%; that for `CCOP(=O)(Nc1ccc2c(c1)/C(=N/NC(N)=S)c1ccccc1-2)OCC` was 109%.
The same measure, in the same setting: to `O=C(N/N=C\c1ccc(N(CCCl)CCCl)cc1Cl)c1cccnc1` belongs 99.5%; to `COC(=O)CCc1c[nH]c2ccc(N(CCCl)CCCl)cc12`, 12.7%; to `COc1cc(C=Nc2cccc(C(=O)O)c2)ccc1N(CCCl)CCCl`, 91.9%.
Turning to `C/C(CC(C)(C)N1CC1)=N\NC(=O)Nc1cccc2ccccc12`, the growth is 20.9%.
The same measure, in the same setting: the value for `CCCCNC(c1ccc(Cl)cc1)C(O)c1ccc(Cl)cc1` (centres undefined) was -34.2% (active); that for `O=C(O)CNC(=O)C(Cl)(Cl)Cl` was 89.8%.
On the same count and under the same terms, the value for `CC1(C)[C@H](O)[C@H](F)C[C@@]2(C)Oc3ccc(C(=O)Nc4ccc5c(c4)NC(=O)C54CCN(CCCCC#N)CC4)cc3C[C@H]12` was 10.4%; that for `COC(=O)[C@@H](C)C[C@H](Cc1ccccc1)NC(=O)c1csc([C@@H](C[C@H](C(C)C)N(C)C(=O)[C@@H](NC(=O)[C@H]2CCCCN2C)C(C)C)OC(C)=O)n1` was 6.8% (active); that for `N#CCCNc1ccccc1` was 77.1%.
The same measure, in the same setting: the value for `CCCCCC1(CCBr)C(=O)NC(=O)NC1=O` was 94.7%.
On to `CC[C@H](C)[C@H](NC(=O)[C@H]1CCCCN1C)C(=O)N(C)[C@H](CCc1nc(C(=O)N[C@@H](Cc2ccccc2)C[C@H](C)C(=O)OC)cs1)C(C)C`, for which the growth was 13.2%.
As to `COC(=O)[C@@H](C)C[C@H](Cc1ccccc1)NC(=O)c1csc([C@@H](C[C@H](C(C)C)N(C)C(=O)[C@@H](NC(=O)[C@H]2CCCCN2C)C(C(F)(F)F)C(F)(F)F)OC(C)=O)n1`, the growth was 5.49% (active).
Same read-out and setting: to `NC(CCl)CCl` belongs 108%.
Still for that read-out and setting: to `[Cl][Hg][n]1c(-c2ccco2)nc2ccccc21` belongs 64.2%; to `Cc1cc(N(CCCl)CCCl)ccc1C=Nc1ccccc1-c1ccccc1`, 30.6%.
Turning to `CCC1CN1CCCCN1CC1CC` (centres undefined), the growth is 104%.
Still for that read-out and setting: the value for `COC(=O)[C@@H](C)C[C@H](Cc1ccccc1)NC(=O)c1csc([C@@H](C[C@H](C(C)C)N(C)C(=O)[C@@H](NC(=O)C23CC(NC(C)=O)(C2)C3)C2CC2)OC(C)=O)n1` was 29.1%; that for `O=[N+]([O-])CC(O)C(Cl)(Cl)Cl` (centres undefined) was 98.5%; that for `O=[N+]([O-])c1ccc(OP(=O)(CCl)N(CCCl)CCCl)cc1` (centres undefined) was 87.9%.
Same read-out and setting: to `CCOc1ccc(/C=C/[N+](=O)[O-])cc1` belongs 67.5%; to `CN(C)CCCOc1ccc2c(c1)c(C(=O)C(=O)NCCO)cn2Cc1ccccc1`, 115%.
The same measure, in the same setting: to `O=C(CC1(O)C(=O)Nc2ccc(Cl)cc21)c1ccc(C(=O)NCC2CCC3(CC2)OOC2(CCCCC2)OO3)cc1` (centres undefined) belongs -48.2% (active).
